# Laboratory results from PubChem BioAssay (NCATS).
# Inconclusive results are not listed. A call without a number means that no potency is given here. Calls of active or inactive are those of the source. The call rests on the fitted dose curve; in most records, active means well fitted cell-killing curve with a large enough effect; inconclusive means small, poorly fitted or top-dose-only effect; inactive means flat fitted curve, though single readings scatter.
# Experiment: Quantitative highthroughput screen to assess conditional lethalithy of P12 Ichikawa cells grown in RPMI1640 with dialyzed fetal bovine serum (RPMI+ds) (AID 1963880); further: nearly all actives have a fitted effect of over 35% in size
# Settings: ATP luminescence, 48 h; Potency: P12-Ichikawa viability; series mostly up to 45.8 µM
# Description: Assay Provider: Jason Cantor Ph.D.
# Department of Biochemistry
# University of Wisconsin-Madison, Madison, WI, USA
# Chemical screening studies have identified drug sensitivities across hundreds of cancer cell lines but most putative therapeutics fail to translate. Discovery and development of drug candidates in models that more accurately reflect nutrient levels in human blood is a major challenge. Here we performed high-throughput screens in conventional versus Human Plasma-Like Medium (HPLM) to identify compounds that were "missed" when screening using the artificial culture condition. Sets of conditional anticancer compounds spanned phases of clinical development and included non-oncology drugs were assessed. […] We also traced conditional phenotypes for several chemotherapeutics to availability of HPLM-specific metabolites and confirmed others for compounds whose reported targets are encoded by nonessential genes. Our findings establish generalizable strategies for exploiting conditional lethality in HPLM to reveal therapeutic candidates and mechanisms of action in cancer cells.
# Described herein are the results of each viability screens against three cell lines: NOMO1 (an acute myeloid leukemia cell line); P12-Ichikawa (a T-cell acute lymphoblastic leukemia); and SEM (a B-cell ALL). Each assay was screened using 3 different cell culture media: homemade human plasma-Like medium with 10% dialyzed fetal bovine serum (HPLM+ds); RPMI1640 with 10% untreated FBS and 5mM glucose (RPMI+s); and RPMI1640 with 10% dialyzed fetal bovine serum and 5 mM glucose (RPMI+ds).
# PROTOCOL TABLE (as described by Inglese J, Shamu CE and Guy RK. 2007)
# SEQUENCE No. (e.g., 1, 2, 3, etc.); […] (e.g., Cells, Incubation, Reagent, etc.); VALUE and DESCRIPTION.
# 1; Cells; 5 uL; white, solid bottom 1536-well Greiner assay plate.
# 2; Compounds; 23 nL; Kalypsis pin tool (Wako USA) equipped with a 1536-well pin head to transfer to the assay plates.
# 3; Incubation; 48 hours; 37C incubation.
# 4; Reagent; 3 uL; CellTiter Glo (Promega).
# 5; Incubation; 5 min, room temperature
# 6; Detection; Luminescence, Viewlux PerkinElmer.
# NOTES (numbers refer to Sequence numbers above)
# 1. Briefly, 5 ul of cell reagent was dispensed using a Multidrop Combi Dispenser. The NOMO1 and SEM cells were plated at 500 cells/well and the P12-Ichikawa line at 1000 cells/well.
# 2. After seeding the cells, 23 nL of MIPE 4.1 library compounds (in DMSO) were added to each plate using a Kalypsys 1536 Pintool dispenser. Bortezomib at final concentration of […] and DMSO were added to each plate as positive and negative controls respectively. For each screen, MIPE 4.1 compounds were added over an eleven-point concentration range […] in 3-fold dilutions.
# 3. Each plate was covered with a stainless steel gasketed lid to prevent evaporation and incubated for 48 hour at 37C, 95% relative humidity, and 5% CO2.
# 4-5. Three microliter CellTilter-GloTM luminescent substrate mix (Promega) reagent was added to the assay plate and incubated at room temperature for 5 min.
# 6. The luminescence signal was measured using a ViewLux (PerkinElmer) multiplate reader with a 2 second exposure time per plate. Data for each compound were normalized as percent viability such that measurements for DMSO and the empty well controls in each plate were defined as 100% and 0%, respectively.
# Potency means the concentration at half of the fitted maximal effect.
row,SMILES,Potency
1,COc1ccc(CC2NCCc3cc(OC)c(OC)cc32)cc1OC (stereo not given),inactive
2,COC1=CC(C)=C[C@@H](C)[C@@H](O)[C@@H](C)CC(C)=CC=C[C@H](OC)[C@H]([C@@H](C)[C@@H](O)[C@H](C)[C@@]2(O)C[C@@H](O)[C@H](C)[C@@H](C(C)C)O2)OC1=O,0.0662 µM (active)
3,Cc1cccc(C)c1NC(=O)CN1CCCC1=O,inactive
4,COc1ccc(C(=O)c2c(C)n(CCN3CCOCC3)c3ccccc23)cc1,inactive
5,Clc1ccccc1C(c1ccccc1)(c1ccccc1)n1cccn1,inactive
6,CC(N[C@H]1C[C@H]1c1ccccc1)c1ccc2c(c1)OCCO2 (stereo not given in full),inactive
7,C[C@]12Cc3cn[nH]c3C[C@@H]1CC[C@@H]1[C@H]2CC[C@@]2(C)[C@H]1CC[C@]2(C)O,inactive
8,CN1C(=O)COc2c(C(=O)NC3CN4CCC3CC4)cc(Cl)cc21 (stereo not given),inactive
9,O=C(Oc1ccc([N+](=O)[O-])cc1)N1CCC(C(O)(c2ccc3c(c2)OCO3)c2ccc3c(c2)OCO3)CC1,inactive
10,Cc1nc(-c2ccc(-c3ccc(C(=O)N4CCc5cc6c(cc54)C4(CCN(C)CC4)CO6)cc3)c(C)c2)no1,inactive
11,COc1ccc2c(c[n+](C)c3c4cc5c(cc4ccc23)OCO5)c1OC,14.8 µM (active)
12,CC(O)=C(C#N)C(=O)Nc1cc(Br)ccc1Br,inactive
13,C[C@]12CCC(=O)C(O)=C1CC[C@@H]1[C@H]3CCC(=O)[C@@]3(C)CC[C@@H]12,inactive
14,O=C(O)C(=O)c1cn(Cc2ccccc2)c2ccc(-c3ccc(OC(F)(F)F)cc3)cc12,inactive
15,Cn1cc(C2=C(c3cn(C4CCN(Cc5ccccn5)CC4)c4ccccc34)C(=O)NC2=O)c2ccccc21,inactive
16,Cc1cc(SCc2sc(-c3ccc(C(F)(F)F)c(F)c3)nc2C)ccc1OCC(=O)O,inactive
17,C[C@H]1CCCC=CC2C[C@H](O)C[C@@H]2[C@H](O)C=CC(=O)O1 (stereo not given in full),0.0235 µM (active)
18,O=C1CCC[C@@H]2[C@H]3CCCN4CCC[C@@H](CN12)[C@@H]34,inactive
19,C[C@@H]1CC[C@@]2(OC1)O[C@H]1C[C@H]3[C@@H]4CC=C5C[C@@H](O[C@@H]6O[C@H](CO)[C@@H](O[C@@H]7O[C@@H](C)[C@H](O)[C@@H](O)[C@@H]7O)[C@H](O)[C@@H]6O[C@@H]6O[C@@H](C)[C@H](O)[C@@H](O)[C@@H]6O)CC[C@]5(C)[C@@H]4CC[C@]3(C)[C@@H]1[C@H]2C,23.5 µM (active)
20,CC1(N2CCC(n3c([C@@H]4CCCNC4)nc4ccccc43)CC2)CCCCCCC1,13.2 µM (active)

row,SMILES,Potency
1,O=C1CC[C@@]2(O)[C@H]3Cc4ccc(O)c5c4[C@@]2(CCN3CC2CC2)[C@H]1O5,inactive
2,Cc1ccccc1-n1c(Cn2ncc3c(N)ncnc32)nc2cccc(C)c2c1=O,3.32 µM (active)
3,C[C@]12COC(=O)C[C@@H]1CC[C@@H]1[C@H]2CC[C@@]2(C)[C@H]1CC[C@]2(C)O,inactive
4,O=C(NCC1CCOCC1)c1cnc(Nc2ccc(Cl)cc2Cl)nc1C(F)(F)F,inactive
5,CCN(CC)C(=O)c1ccc(C2=CC3(CCNCC3)Oc3cccc(O)c32)cc1,inactive
6,C[C@@H]1[C@@H](C(=O)C[C@H]2O[C@@H]3O[C@]4(C)CC[C@@H]5[C@H](C)CC[C@@H]([C@H]2C)[C@@]35OO4)O[C@@H]2O[C@]3(C)CC[C@H]4[C@H](C)CC[C@@H]1[C@@]24OO3,16.6 µM (active)
7,CC(NC(C)(C)C)C(=O)c1cccc(Cl)c1 (stereo not given),inactive
8,O=c1[nH]c2ccccc2n1C1CCN(Cc2ccc(-c3[nH]c4cc5ncnc5cc4nc3-c3ccccc3)cc2)CC1,inactive
9,NC1CC1c1ccccc1 (stereo not given),inactive
10,CC(=O)Nc1ccc(OC[C@](C)(O)C(=O)Nc2ccc([N+](=O)[O-])c(C(F)(F)F)c2)cc1,inactive
11,CC(C)(C)[C@]1(O)C[C@@H]2OC(=O)C[C@@]23C(=O)O[C@@H]2OC(=O)[C@H](O)C213 (stereo not given in full),inactive
12,CN(C)[C@@H]1C(=O)C(C(N)=O)=C(O)[C@@]2(O)C(=O)C3=C(O)c4c(O)cccc4[C@@](C)(O)[C@H]3C[C@@H]12,inactive
13,CN1CCN(c2ccc([N+](=O)[O-])c3no[n+]([O-])c23)CC1,inactive
14,O=[N+]([O-])c1ncc[nH]1,inactive
15,NC1=NC(=O)N2CC12 (stereo not given),6.62 µM (active)
16,C[C@H]([C@H](O)CCC(C)(C)O)[C@H]1CC[C@@]2(O)C3=CC(=O)[C@@H]4C[C@@H](O)[C@@H](O)C[C@]4(C)[C@@H]3CC[C@]12C,inactive
17,O=c1[nH]c2ccccc2n1CCCN1CCC(n2c(=O)[nH]c3cc(Cl)ccc32)CC1,inactive
18,CCOC(=O)Nc1ccc(NCc2ccc(F)cc2)cc1N,inactive
19,Cc1sc2c(c1C)C(c1ccc(Cl)cc1)=N[C@@H](CC(=O)OC(C)(C)C)c1nnc(C)n1-2,2.64 µM (active)
20,Cc1ncc(OC[C@@]2(c3cccc(F)c3)C[C@H]2C(=O)Nc2ccc(F)cn2)c(C)n1,inactive
